RN4220 kill: growth inhibition of S. aureus RN4220, primary screen, OD600 | 16 h | inhibition, % (concentration not given with the values) | hit rate 0.33% among 330,000; in the data active = inhibition above about 85%;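 note: plate controls were untreated cells for no effect and reference antibiotic for full effect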
PfHsp40 yeast: rescue of yeast from PfHsp40 toxicity, primary screen, S. cerevisiae, ATP luminescence | growth rescue, % at 12.5 µM | hit rate 0.68% among 340,000 | AID 504582, 2011 | S. cerevisiae expressing PfHsp40, growth rescue; in the data active = growth rescue above about 28%, passing the limit was not always enough;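 note: yeast W303a lacking pdr1 and pdr3 grown in galactose medium; growth measured after three days at 30 °C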
ugtP null kill: growth inhibition of ugtP-null S. aureus, primary screen, RN4220 ugtP deletion, OD600; 16 h; growth inhibition, % (no concentration beside the values); hit rate 0.54% among 330,000; in the data active = growth inhibition above about 68%;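 note: plate controls were untreated wells for no effect and antibiotic for full effect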
BH1578 lux ind: inducers of Vibrio cholerae quorum light production without autoinducers, primary screen, BH1578 luxS cqsA deficient, single point; hit rate 0.16% among 350,000; V. cholerae BH1578 lux reporter, luminescence, 6 h; activation, % at 18.7 µM; in the data active = activation mostly above about 9.7%, no sharp cut-off
CCHFV vOTU inh: CCHFV vOTU protease inhibitors, primary screen, biochemical, Pep-AMC substrate, fluorescence; Crimean-Congo hemorrhagic fever virus L polyprotein viral ovarian tumor (vOTU) protease …; inhibition, % at 11.5 µM; hit rate 0.55% among 370,000; in the data active = inhibition above about 30%; note: 0% = vehicle wells with enzyme and 100% = no enzyme wells
Mtb hypoxia rep: PubChem AID 1159583 | M. tuberculosis hypoxia-regulated fluorescent reporter, fluorescence | fluorescence inhibition, % (no concentration beside the values) | hit rate 0.1% among 300,000; in the data active = fluorescence inhibition mostly above about 23%, no sharp cut-off; inactive = mostly below about 17%
* hit, by the source's call; i = inactive; . = not tested or not shown; + = active, no number. An excerpt weighted towards active compounds, which were near 1.7% of everything screened.

SMILES	RN4220 kill	PfHsp40 yeast	ugtP null kill	BH1578 lux ind	CCHFV vOTU inh	Mtb hypoxia rep
CCCCNc1c(-c2cccc(-c3ccc(OC)cc3)c2)nc2ccc(C)cn12	17	232*	34	i	-6	15
CCCCCC(=O)NC(=S)Nc1ccc(NC(=O)c2ccco2)cc1	2	0	88*	2	6	.
COc1ccc(CCC(=O)NN=Cc2cccs2)cc1	7	.	13	.	.	-2
C#CCOCCOCCOCCNc1nc(N2CCN(C(=O)C(CCCCN)n3cc(C(N)CO)nn3)CC2)nc(N2CCN(C(=O)C(C(C)CC)n3cc(C(N)CO)nn3)CC2)n1 (stereo not given)	3	.	-2	.	.	4
CC(C)CCn1c2ccccc2c2cc(CC(N)=O)ccc21	-3	2	83*	1	9	-1
c1ccc(-c2cc3ccccc3nc2N2CCCC2)cc1	0	1	85*	i	2	.
CC1(NC(=O)N2CCCCC2)CCS(=O)(=O)C1 (stereo not given)	0	0	0	6	-3	3
CC(=NOCC(=O)Nc1ccc(F)c(F)c1F)c1cc2ccccc2o1	2	.	-13	.	.	4
C#CCSc1nnnn1-c1ccc(OCC)cc1	4	0	6	607*	17	10
CC[C@@H](C)[C@@H]1CN([C@@H](CN2CCC[C@H]2CN2C(N)=NC[C@H]2C(C)C)C(C)C)C(=N)N1CCCC1CCCC1	94*	2	100*	1	1	.
CC1(c2ccccc2)CC(C)(C)N2C(=O)C(=C3SC(=S)NC3=O)c3cccc1c32 (stereo not given)	100*	.	100*	.	.	5
Cc1cc(C)nc(NC(N)=NCCc2ccccc2)n1	7	1	-4	i	10	16
CC(C)(C)c1ccc(C(=O)NN=C2C3CN4CCN(C3)CC2(c2ccccc2)C4)cc1	5	.	10	.	.	6
COc1ccc(C=NNC(=O)NC23CC4CC(CC(C4)C2)C3)c(OC)c1	5	.	-5	.	.	5
COC(=O)C1=C(c2ccc(Cl)c(C(F)(F)F)c2)CC2CCC1N2C(=O)NC(C)C (stereo not given)	2	.	-5	.	.	6
C=CCOc1ccc(C=NNc2ccccn2)cc1OC	8	.	0	.	.	-2
Cc1ccc(CSc2ncnc3onc(C)c23)cc1	6	70*	22	-1	1	19
CCn1c2ccccc2c2cc(C=NNC(=O)c3ccccc3C)ccc21	-9	.	26	.	.	7
COc1ccc(-c2cc3ncc(C(C)=O)c(C)n3n2)cc1	2	53*	3	i	-6	-2
CCOC(=O)c1c(NCC(C)C)c2ccccc2[nH]c1=O	10	1	-7	17*	1	20
S=C(NCc1ccco1)Nc1ccc(Cl)c(Cl)c1	-6	36*	-19	i	11	9
CCC(CO)[n+]1c(C)cc(/C=C2\Sc3ccccc3N2Cc2ccccc2)cc1C (stereo not given)	100*	4	100*	0	14	.
CCOc1ccc(C(=O)NN=C(C)C2C(=O)c3ccccc3C2=O)cc1	4	.	8	.	.	2
CCN1C(=O)C(=C2Sc3ccccc3N2CC)OC1=S	3	.	-6	.	.	-3
CCOC(=O)C1=CCC(c2cccc(C)c2)N(S(=O)(=O)c2ccc(C)cc2)C1C(=O)OCC (stereo not given)	14	.	19	.	.	5
SMILES	RN4220 kill	PfHsp40 yeast	ugtP null kill	BH1578 lux ind	CCHFV vOTU inh	Mtb hypoxia rep
Cc1ccccc1Oc1ccc(-c2nc(N)nc(N)n2)cc1	-3	119*	15	i	7	4
COc1cccc(CSc2nnc(-c3ccncc3)n2N)c1	7	45*	7	i	1	6
Cc1ccc(C(=O)NC(=S)NNC(=O)c2ccccc2)cc1	37	39*	8	0	14	0
NS(=O)(=O)OCC(Cc1ccccc1)N1C(=O)c2ccccc2C1=O (stereo not given)	8	75*	3	-1	6	-4
Cc1noc(C)c1COC(=O)CCCNC(=O)c1ccc(Cl)cc1	7	1	12	-1	-5	3
CC1=CC(C)(C)N(S(=O)(=O)c2ccc(F)cc2)c2ccccc21	12	1	-2	0	13	17
COc1ccc(-c2nc(-c3ccc4c(c3)OCO4)[nH]c2-c2ccc(OC)cc2)cc1	16	3	87*	i	-3	-4
CCN(C(=O)CSc1nncn1-c1ccccc1)c1c(N)n(Cc2ccccc2)c(=O)[nH]c1=O	4	27*	5	0	14	10
CN(C)S(=O)(=O)c1cccc(-c2csc(NN=Cc3ccco3)n2)c1	2	.	17	.	.	11
Nc1nnc(-c2ccco2)s1	1	0	-5	2	3	-5
O=C1C(Cl)=C(Nc2ccccc2O)C(=O)N1CCc1ccccc1	3	142*	1	0	12	5
CCOC(=O)c1c(-c2ccccc2)oc2ccc(OC)cc12	-3	-1	90*	-7	-1	.
CN(CC(Cc1ccccc1)N(CC(c1ccccc1)N(CCc1ccccc1)N=O)N=O)N=O (stereo not given)	8	.	6	.	.	17
COC(=O)C1=C(C(=O)OC)C2N(C)c3ccc(OC)cc3[C@@]23CC(C(=O)OC)N(C(=O)COCc2ccccc2)C3=N1 (stereo not given in full)	4	.	1	.	.	8
O=C(CNc1n[nH]c(=O)[nH]c1=O)NN=C/C=C/c1ccccc1	2	.	-4	.	.	8
CSc1ccc(C=NNc2nc(C)cc(=O)[nH]2)cc1	7	.	2	.	.	-3
O=[N+]([O-])c1ccc(O)c(C=NNc2nn[nH]n2)c1	95*	.	87*	.	.	1
COc1ccc(C=NNC(=O)CCCCCNC(=O)c2ccccc2)cc1	1	.	-1	.	.	7
O=C(c1ccccc1)c1ccc(OCCn2cnc3ccccc3c2=O)cc1	-6	-1	2	i	13	.
CCCn1nnc(NC(=S)NC(=O)c2ccccc2OC)n1	28	2	3	i	10	33*
COc1ccc(C=C2SC(=O)NC2=O)cc1	2	.	44	.	.	4
Cc1ccsc1C=NNC(=O)CNC(=O)c1ccc(S(=O)(=O)N(C)C)cc1	4	.	-1	.	.	8
CCCCCCSc1ccc([C@H]2N[C@@](C)(C(=O)OC)[C@H]3C(=O)N(C)C(=O)[C@@H]23)cc1	.	39*	.	i	6	.
COc1ccccc1CNn1c(-c2cccc(C)c2)nc2ccccc2c1=O	3	42*	-11	10	0	4
COC(=O)c1nn(-c2ccc(OC)cc2)c(=O)cc1O	2	-1	-1	-1	4	-7
CCN(CC)Cc1cc(C(=O)O)c(-c2ccccc2)o1	3	0	9	-6	-1	-3

High-throughput results (PubChem BioAssay)
